Bioassay records: PubChem, National Center for Advancing Translational Sciences (NCATS)
DRD3 antagonist – qHTS of D3 Dopamine Receptor Antagonist: qHTS; D3R cells, DiscoveRx beta-arrestin luminescence, antagonist mode; stronger effect = lower value; max response, negative = inhibition, %; 360,000 compounds, 2.5% hits; AID 652054, 2013; in the data active = max response below about -50%; inconclusive = no clear call, values can overlap the other calls
Target sequence (P35462 whole entry, looked up): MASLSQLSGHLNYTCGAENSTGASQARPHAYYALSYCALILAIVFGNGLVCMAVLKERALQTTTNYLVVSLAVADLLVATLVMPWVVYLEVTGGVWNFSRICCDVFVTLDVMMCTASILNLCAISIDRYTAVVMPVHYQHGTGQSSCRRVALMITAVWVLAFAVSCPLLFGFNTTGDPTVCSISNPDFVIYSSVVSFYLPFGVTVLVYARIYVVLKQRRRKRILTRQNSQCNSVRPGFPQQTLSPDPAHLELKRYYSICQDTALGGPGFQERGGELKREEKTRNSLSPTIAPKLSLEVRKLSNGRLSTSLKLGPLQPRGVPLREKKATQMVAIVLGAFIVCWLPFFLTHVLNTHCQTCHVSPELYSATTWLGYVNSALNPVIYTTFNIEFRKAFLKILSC
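Cells plated overnight at 1500 cells/well, then exposed to library compounds with dopamine controls for 90 minutes at 37 degrees C. DiscoveRx reagent added for 30–60 minutes at room temperature; luminescence read, quantitative HTS format.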
PI4K2A block – qHTS for small molecular inhibitors of PI4K2A. Phosphatidylinositol 4-kinase type 2-alpha (Homo sapiens), Q9BTU6. purified PI4K2A, ADP-Glo luminescence, 1 h; stronger effect = lower value. activity change, negative = inhibition, % at 76.9 µM. 420,000 compounds, 0.13% hits. AID 1346378, 2018; in the data active = activity change below about -50%; inconclusive = mostly about -30% to -49%
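ADP-Glo luminescence measured ADP generated by PI4K2A enzyme (4 ug/mL before mixing) with 1.2 mM PI substrate (pre-mix) and 300 microM ATP (pre-mix). Tris pH7.5 buffer with MgCl2, Triton X-100; 1 h reaction at ambient temperature.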
LDHA block – qHTS assay for inhibitors of human lactate dehydrogenase; L-lactate dehydrogenase A chain (Homo sapiens), P00338; AID 1347041, 2019; 480,000 compounds, 0.15% hits; activity change, % (values are at about 110 or 230 µM); purified LDHA, NADH/diaphorase-resazurin fluorescence; stronger effect = lower value; in the data active = activity change below about -30%; inconclusive = mostly about -25% to -30%
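Human LDH5 at 2 nM final in Tris HCl pH 7.4 with 0.06 mM NADH and 0.2 mM pyruvate, reacted 5 minutes at room temperature. Remaining NADH coupled via diaphorase/resazurin; resorufin fluorescence read at 0 and 20 minutes, normalized to enzyme-free and DMSO wells.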
PI5P4Ka inh – qHTS for Inhibitors of phosphatidylinositol 5-phosphate 4-kinase (PI5P4K). PI5P4Kalpha enzyme, ADP-Glo luminescence, 60 min; stronger effect = lower value. 330,000 compounds, 1.2% hits. max response, %. AID 652105, 2013; active = max response of -50% or lower; inconclusive = between -30% and -50%; inactive = -30% or higher; also: value at the top dose of about 77 µM
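ADP-Glo luminescence end-point after a 60 min room-temperature kinase reaction. PI5P4Kalpha and substrate in HEPES pH 7.4 buffer with EGTA, 0.1% CHAPS and 5% DMSO; ATP at 5 microM final.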
DRD3 agonist – qHTS of D3 Dopamine Receptor Agonist: qHTS | max activation, % | D3R DiscoveRx beta-arrestin cells, luminescence, 90 min | D(3) dopamine receptor (Homo sapiens), P35462 | AID 652048, 2013 | 410,000 compounds, 0.58% hits; in the data active = max activation above about 30%
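Agonist-mode cell screen: cells plated at 1500/well and incubated overnight at 37 °C, then exposed to library compounds for 90 min at 37 °C. Detection reagent was added for 30–60 min at room temperature, and luminescence was read.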
Hits are given with their value; . = inactive; ? = inconclusive; / = no result shown. Sampled rows, rich in hits. Any-hit rate of the full collection: about 3.3%.

SMILES | DRD3 antagonist | PI4K2A block | LDHA block | PI5P4Ka inh | DRD3 agonist
COc1ccc(C(=O)OCc2nc(-c3ccc(F)cc3)no2)cc1S(=O)(=O)N1CCCCCC1 | / | / | . | / | /
Cc1ccc(-c2csc3ncnc(Sc4nnc(C)s4)c23)cc1 | / | / | . | / | /
CCCOc1ccc(C(=O)NNC(=S)NC(=O)c2cc(-c3ccc(Cl)cc3)nc3ccccc23)cc1 | -50.3 | . | . | . | .
Cc1ccc(CN(C)C(=O)CN2CCN(c3ccc([N+](=O)[O-])c4cnccc34)CC2)cc1 | / | / | . | / | /
CCC(c1nnnn1C1CCCC1)N1CCN(c2cccc(OC)c2)CC1 (stereo not given) | . | . | . | . | .
Cc1ccc(C(c2nnnn2C(C)(C)C)N2CCC(C)CC2)cc1 (stereo not given) | -51.7 | . | . | / | .
O=C1C=C(O)c2c(O)cc(O)c(O)c2C1=O | . | ? | . | -68 | .
CC(C)(C)c1nnc(NS(=O)(=O)c2cc(Cl)ccc2Cl)s1 | . | . | . | . | .
COc1cccc(C(c2nnnn2C2CCCC2)N2CCN(C/C=C/c3ccccc3)CC2)c1OC (stereo not given) | -96.3 | . | . | . | .
CCOc1cc(C(=S)N2CCCC2)ccc1OCC(=O)Nc1c(C)cc(C)cc1C | -54.7 | . | . | . | .
O=C1c2ccccc2C(=O)N1CCc1c(-c2[nH]c3ccccc3c2CCN2C(=O)c3ccccc3C2=O)[nH]c2ccccc12 | . | . | . | . | .
N#C/C(=C/c1cccc(O)c1)C(=O)NCc1ccc(Cl)cc1 | . | . | . | . | .
O=C1CC(=O)N(c2cccc(F)c2)N1 | -50.8 | . | . | . | .
CC1=C(C(=O)OCc2ccccc2)C(c2ccccc2Cl)NC(=O)N1CCCC(=O)O (stereo not given) | . | . | . | -73 | .
COc1ccc(CCC(=O)Nc2c(-c3ccc(N(C)C)cc3)[nH][nH]c2=O)cc1 | ? | -64 | . | -60 | .
O=C(Nc1ccc(F)cc1)C(c1ccccc1OC(F)(F)F)N1CCN(c2cccc(C(F)(F)F)n2)CC1 (stereo not given) | -55 | . | . | . | .
CCC(c1nnnn1C(C)(C)CC)N1CCN(c2ccccc2F)CC1 (stereo not given) | . | . | . | . | .
O=C(O)c1cccc2c1C(=O)c1ccccc1C2=O | . | . | . | . | .
CC1=Nc2ccc(C)cc2/C1=C/c1c(N)n2c(S(=O)(=O)C(C)C)nsc2nc1=O | . | . | . | -85 | .
CCOc1ccc(N/C(C)=C\C(=O)c2ccc3c(c2)OCCO3)cc1 | . | . | . | . | .
O=C(O)c1ccccc1N/N=C\c1ccnc2ccccc12 | . | . | ? | -68 | .
Cc1ccc(C(c2c(O)nc3n(c2=O)CCS3)c2c(O)nc3n(c2=O)CCS3)cc1 | . | -52 | . | . | .
Nc1ncnc2c1ncn2C1CCC(CO)C(O)C1 (stereo not given) | . | -53.9 | . | / | .
COc1ccc(NC(=O)CCN2C(=O)c3ccccc3C2=O)cc1 | . | . | . | . | .
OCCC1CN(Cc2cnn(-c3ccccc3Cl)c2)CCN1Cc1ccsc1 (stereo not given) | -68 | . | . | . | .
SMILES | DRD3 antagonist | PI4K2A block | LDHA block | PI5P4Ka inh | DRD3 agonist
COc1ccc(N2CCN(CCCNC(=O)Nc3ccccc3)CC2)cc1 | . | . | . | / | .
C[C@@H]1Cc2cc(O)cc(O)c2C(=O)O1 | / | . | / | / | /
CCC(c1nnnn1C(C)(C)C)N1CCN(C/C=C/c2ccccc2)CC1 (stereo not given) | -80.5 | . | . | . | .
CCN(CC)C(=O)c1[nH]cnc1C(=O)N[C@@H](C)C(=O)OCc1ccccc1 | . | . | . | . | .
O=c1c2ccccc2ncn1CCCSc1ccccc1 | -54 | . | . | . | .
Cc1[nH]n(-c2ccc([N+](=O)[O-])cc2)c(=O)c1C=NCCN1CCN(C(=O)c2ccc(F)cc2)CC1 | . | . | . | / | .
Clc1ccc(OCCCN2CCCCC2)c(Br)c1 | -68 | . | . | . | .
O=C(NCc1ccccc1)c1ccccc1OCc1coc(-c2ccc(F)cc2)n1 | / | / | . | / | /
CCOc1ccccc1N(CC(=O)NC1CC1)S(C)(=O)=O | / | / | . | / | /
O=C(NCCNCc1ccc(F)cc1)c1ccco1 | -65.6 | . | . | . | .
O=C(CCc1ccc(O)c(O)c1)NNC(=S)Nc1ccc(Br)cc1Cl | ? | . | . | . | 37.3
Cc1n[nH]c(=S)n1/N=C/c1ccccc1OCc1ccc(Cl)cc1 | -50.6 | . | . | . | .
COc1cccc(C(=O)NCCS(=O)(=O)N2CCCC2)c1 | -63 | . | . | . | .
CCSc1nc(-c2ccco2)ccc1C#N | -54 | . | . | -73 | .
C/C=C/c1ccc(OCC(=O)N2CCN(S(=O)(=O)c3cc(OC)ccc3OC)CC2)c(OC)c1 | / | / | . | / | /
Cc1ccc(C(=O)Nc2ncn(CC(=O)NCc3ccccc3F)n2)cc1 | / | / | . | / | /
COCc1cc(=O)n2[nH]c(C)c(-c3ccc(Cl)cc3)c2n1 | -60.5 | . | . | . | .
O=C(CCS(=O)(=O)c1nc(-c2cccs2)cc(C(F)(F)F)n1)Nc1ccc(OC(F)(F)F)cc1 | / | -68.4 | . | / | .
NC(=O)COCCN1CCN(C(c2ccccc2)c2ccc(Cl)cc2)CC1 (stereo not given) | / | . | / | / | .
O=C(NCc1ccccn1)c1c(O)c2cccc3c2n(c1=O)CC3 | -56 | . | . | . | .
Cc1csc(NC(=O)c2ccc(Oc3ccc(Br)cc3)nc2)n1 | / | / | . | / | /
CCN1CCOC(=O)C1CC(=O)Nc1cc(C)cc(C)c1 (stereo not given) | / | . | . | / | .
CC1=Nc2ccccc2/C1=C/c1c(N)n2c(S(=O)(=O)C(C)C)nsc2nc1=O | . | . | . | -76 | .
Cc1sc2ncnc(N3CCC(C(=O)NNC(=O)COc4ccc(Cl)cc4)CC3)c2c1C | . | . | . | . | .
Cc1c(NS(=O)(=O)c2cccs2)cccc1-c1nc2cccnc2s1 | . | . | . | . | .
CCOC(=O)/C=C1\NC(=O)CS1 | . | . | . | . | .
CCOc1nc2ccccc2nc1N1CCC(C(=O)N2CCCC2)CC1 | / | / | . | / | /
